Measured values published in PubChem BioAssay (NCI).
About 83,000 compounds went through this panel and 20% of them were active in at least one assay; those are over-represented in the sample as a whole.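 48-hour exposure, single concentration, 96-well plates; percent growth endpoint where 0 means no net growth. Active: below 10.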

What was measured:
Test in all cases: NCI-60 one-dose screen, 48 h (100 = growth as untreated, 0 = no growth, -100 = all killed)
Details in all cases: 10 µM unless noted
T-47D breast = tested on: T-47D breast
BT-549 breast = tested on: BT-549 breast
MDA-MB-435 melanoma = tested on: MDA-MB-435 melanoma
SW-620 colon = tested on: SW-620 colon
MCF7 breast = tested on: MCF7 breast
HCT-116 colon = tested on: HCT-116 colon
HCC-2998 colon = tested on: HCC-2998 colon
KM12 colon = tested on: KM12 colon

Measured: growth

O=S(=O)(O)c1cccnc1
inactive: T-47D breast 106% | BT-549 breast 111% | MDA-MB-435 melanoma 102% | SW-620 colon 98.9% | MCF7 breast 99.9% | HCT-116 colon 126% | HCC-2998 colon 153% | KM12 colon 101%

CCNCC(C)(C)O
inactive: T-47D breast 104% | BT-549 breast 105% | MDA-MB-435 melanoma 106% | SW-620 colon 106% | MCF7 breast 97.1% | HCT-116 colon 101% | HCC-2998 colon 109% | KM12 colon 113%

COC1(OC)C2(Cl)C(Cl)=C(Cl)C1(Cl)C1COCC12 (centres undefined)
inactive: T-47D breast 96.2% | BT-549 breast 105% | MDA-MB-435 melanoma 99% | SW-620 colon 85.8% | MCF7 breast 101% | HCT-116 colon 91.5% | HCC-2998 colon 105% | KM12 colon 111%

CCCOCc1cn[nH]n1
inactive: T-47D breast 105% | BT-549 breast 109% | MDA-MB-435 melanoma 105% | SW-620 colon 109% | MCF7 breast 103% | HCT-116 colon 107% | HCC-2998 colon 104% | KM12 colon 106%

O=c1nc(Nc2cccc(Cl)c2)oc2cc(Cl)oc(=O)c12
inactive: T-47D breast 61.6% | BT-549 breast 91.2% | MDA-MB-435 melanoma 85.8% | SW-620 colon 74.1% | MCF7 breast 53.8% | HCT-116 colon 55.1% | HCC-2998 colon 96.2% | KM12 colon 81.7%

COc1cccc(C(=O)NNC(=O)c2cccc3ccccc23)c1
inactive: T-47D breast 95.4% | BT-549 breast 110% | MDA-MB-435 melanoma 113% | SW-620 colon 107% | MCF7 breast 109% | HCT-116 colon 108% | HCC-2998 colon 102% | KM12 colon 115%

C=C1SC(=Nc2c(C)cccc2C)N(c2nc(Cl)nc(Cl)n2)C12CCCCC2
inactive: T-47D breast 101% | BT-549 breast 91.6% | MDA-MB-435 melanoma 93.5% | SW-620 colon 112% | MCF7 breast 103% | HCT-116 colon 93.7% | HCC-2998 colon 111% | KM12 colon 103%

CCOC(=O)/C(C#N)=C\c1c[nH]c2ccccc12
inactive: T-47D breast 86.5% | BT-549 breast 129% | MDA-MB-435 melanoma 113% | SW-620 colon 115% | MCF7 breast 77% | HCT-116 colon 100% | HCC-2998 colon 108% | KM12 colon 109%

C#CCSc1nnnn1-c1ccccc1
inactive: T-47D breast 39.6% | BT-549 breast 76.8% | MDA-MB-435 melanoma 85.3% | SW-620 colon 53.2% | MCF7 breast 69.3% | HCT-116 colon 71.6% | HCC-2998 colon 104% | KM12 colon 77.6%

CC(=O)NC(CCC(=O)c1ccccc1)C(=O)O (centres undefined)
inactive: T-47D breast 83.3% | BT-549 breast 76.9% | MDA-MB-435 melanoma 99.2% | SW-620 colon 100% | MCF7 breast 89.4% | HCT-116 colon 80.2% | HCC-2998 colon 108% | KM12 colon 103%

Cc1onc(-c2ccccc2Cl)c1C(=O)Cl
inactive: T-47D breast 99.5% | BT-549 breast 117% | MDA-MB-435 melanoma 95.3% | SW-620 colon 103% | MCF7 breast 89% | HCT-116 colon 105% | HCC-2998 colon 102% | KM12 colon 119%

CC(C)N(C(=O)c1ccccc1)C(C)C
inactive: T-47D breast 99.5% | BT-549 breast 106% | MDA-MB-435 melanoma 107% | SW-620 colon 104% | MCF7 breast 97.8% | HCT-116 colon 104% | HCC-2998 colon 98.3% | KM12 colon 111%

CC1CCC(C)(C)c2ccccc21 (centres undefined)
inactive: T-47D breast 91.1% | BT-549 breast 105% | MDA-MB-435 melanoma 105% | SW-620 colon 115% | MCF7 breast 91.4% | HCT-116 colon 95.9% | HCC-2998 colon 96.9% | KM12 colon 106%

O=S(=O)(O)c1cccc2cccnc12
inactive: T-47D breast 106% | BT-549 breast 121% | MDA-MB-435 melanoma 105% | SW-620 colon 94.6% | MCF7 breast 106% | HCT-116 colon 100% | HCC-2998 colon 103% | KM12 colon 105%

C=CCc1cc(OC)c(O)c(OC)c1
inactive: T-47D breast 83.7% | BT-549 breast 106% | MDA-MB-435 melanoma 108% | SW-620 colon 114% | MCF7 breast 96.9% | HCT-116 colon 92.6% | HCC-2998 colon 102% | KM12 colon 104%

CCOc1ccncc1[N+](=O)[O-]
inactive: T-47D breast 104% | BT-549 breast 111% | MDA-MB-435 melanoma 107% | SW-620 colon 101% | MCF7 breast 100% | HCT-116 colon 108% | HCC-2998 colon 106% | KM12 colon 101%

Cc1ccc(N)c(S(=O)(=O)O)c1
inactive: T-47D breast 101% | BT-549 breast 104% | MDA-MB-435 melanoma 117% | SW-620 colon 101% | MCF7 breast 98.9% | HCT-116 colon 98.1% | HCC-2998 colon 95.7% | KM12 colon 101%

CCOC(OCC)C(=O)c1ccccc1
inactive: T-47D breast 103% | BT-549 breast 101% | MDA-MB-435 melanoma 109% | SW-620 colon 92.3% | MCF7 breast 94.4% | HCT-116 colon 108% | HCC-2998 colon 112% | KM12 colon 99.4%
